# Measured values from PubChem BioAssay (NCI).
# The panel holds about 79,000 compounds, 15% with a hit somewhere; the sample as a whole holds those more often. A number with no mark means an inactive call. Calls of active or inactive are those of the source. Cut-off read from the data, not from the text of the source: active = growth inhibition above about 70%; inactive = the rest.
# Tests used:
# [1] = NCI Yeast Anticancer Drug Screen. Data for the rad52 strain (AID 147);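 note: 0% = growth of vehicle-treated control cultures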; settings: S. cerevisiae rad52 mutant growth inhibition, stronger effect = higher value
# Method in brief: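 Measured: yeast growth inhibition. System: strain with a defined DNA damage repair alteration. Reference: vehicle-treated control cultures.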
# [2] = NCI Yeast Anticancer Drug Screen. Data for the rad50EPP+ strain (AID 151);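 note: 0% = growth of vehicle-treated control cultures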; settings: S. cerevisiae rad50 mutant strain, stronger effect = higher value
# Method in brief: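 One strain with a rad50 alteration (rad50EPP+) was compound-treated, its growth then compared to that of vehicle controls.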
# [3] = NCI Yeast Anticancer Drug Screen. Data for the mgt1 strain (AID 153); settings: S. cerevisiae mgt1 mutant growth inhibition, stronger effect = higher value
# Method in brief: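 After exposure of the mgt1 yeast mutant to compound, growth was measured and reported as inhibition compared with vehicle controls.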
# [4] = NCI Yeast Anticancer Drug Screen. Data for the mec2-1 strain (AID 157); settings: S. cerevisiae mec2-1 strain, stronger effect = higher value
# Method in brief: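 Test agents were screened against the mec2-1 yeast strain, with defined DNA repair or cell cycle alteration. Growth was scored as inhibition against vehicle-only controls.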
# [5] = NCI Yeast Anticancer Drug Screen. Data for the rad14 strain (AID 159);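 note: 0% = growth of vehicle-treated control cultures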; settings: S. cerevisiae rad14 strain growth inhibition, stronger effect = higher value
# Method in brief: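 Inhibition of growth is reported for a repair-deficient yeast mutant following compound treatment, calculated relative to cultures that received vehicle.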
# [6] = NCI Yeast Anticancer Drug Screen. Data for the sgs1 mgt1 strain (AID 161);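 note: 0% = growth of cultures given vehicle only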; settings: S. cerevisiae sgs1 mgt1 strain, stronger effect = higher value
# Method in brief: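 Read-out: growth inhibition vs vehicle controls. Cells: mutant yeast strain deficient in DNA damage repair.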
# [7] = NCI Yeast Anticancer Drug Screen. Data for the CLN2oe strain (AID 163);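 note: 0% = growth of vehicle-only control cultures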; settings: S. cerevisiae CLN2oe strain, stronger effect = higher value
# Method in brief: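 Here, growth inhibition in a cell-cycle-altered yeast strain after compound exposure was quantified against vehicle control growth.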
# [8] = NCI Yeast Anticancer Drug Screen. Data for the cln2 rad14 strain (AID 165);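 note: 0% = growth equal to vehicle treated cultures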; settings: S. cerevisiae cln2 rad14 strain, stronger effect = higher value
# Method in brief: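 Growth of compound-exposed yeast (cln2 rad14 genotype) measured and expressed as inhibition relative to vehicle.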
# [9] = NCI Yeast Anticancer Drug Screen. Data for the bub3 strain (AID 167); settings: S. cerevisiae bub3 mutant strain, stronger effect = higher value
# Method in brief: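 Mutant yeast screening strain plus compound; vehicle-treated cultures serve as the 0% inhibition reference.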
# [10] = NCI Yeast Anticancer Drug Screen. Data for the wt2 strain (AID 169); settings: S. cerevisiae wt2 strain growth inhibition, stronger effect = higher value
# Method in brief: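 Genetically defined yeast strains from a DNA-repair/cell-cycle panel were used. Compound-exposed yeast growth was measured, and the inhibition was calculated relative to vehicle treatment.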
# [11] = NCI Yeast Anticancer Drug Screen. Data for the mlh1 strain (AID 171);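 note: 0% = growth of vehicle-treated control cultures of the same strain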; settings: S. cerevisiae mlh1 strain growth inhibition, stronger effect = higher value
# Method in brief: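 Here the genetically defined yeast mutant is grown with each compound, and the extent to which its growth falls below that of vehicle-exposed cells is reported.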
# [12] = NCI Yeast Anticancer Drug Screen. Data for the sgs1 strain (AID 173);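 note: 0% = growth of vehicle-only control cultures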; settings: S. cerevisiae sgs1 mutant, stronger effect = higher value
# Method in brief: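 Relative growth inhibition, referenced to vehicle, was determined in a yeast strain with a defined alteration affecting DNA damage repair or cell cycle control after compound exposure.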
# [13] = at 5.0 µM (retest, dose inferred, filed as 0.5)
# [14] = at 50.0 µM (retest, dose inferred, filed as 5.0)
smiles,measurement,setting,value
O=C(CCc1ccccc1)ON1C(=S)C(c2ccccc2)(c2ccccc2)N=C1Sc1ccccc1,growth inhibition,[1]; at 1.2 µM,13%
same,growth inhibition,[1]; at 3.7 µM,9%
same,growth inhibition,[1]; at 11.0 µM,19%
same,growth inhibition,[1]; at 33.0 µM,23%
same,growth inhibition,[1]; at 100.0 µM,36%
same,growth inhibition,[2]; at 1.2 µM,0%
same,growth inhibition,[2]; at 3.7 µM,-6%
same,growth inhibition,[2]; at 11.0 µM,1%
same,growth inhibition,[2]; at 33.0 µM,7%
same,growth inhibition,[2]; at 100.0 µM,5%
same,growth inhibition,[3]; at 1.2 µM,44%
same,growth inhibition,[3]; at 3.7 µM,50%
same,growth inhibition,[3]; at 11.0 µM,51%
same,growth inhibition,[3]; at 33.0 µM,54%
same,growth inhibition,[3]; at 100.0 µM,56%
same,growth inhibition,[4]; at 1.2 µM,22%
same,growth inhibition,[4]; at 3.7 µM,14%
same,growth inhibition,[4]; [13],23%
same,growth inhibition,[4]; at 11.0 µM,6%
same,growth inhibition,[4]; at 33.0 µM,7%
same,growth inhibition,[4]; [14],94% (active)
same,growth inhibition,[4]; at 50.0 µM,61%
same,growth inhibition,[4]; at 100.0 µM,26%
same,growth inhibition,[5]; at 1.2 µM,20%
same,growth inhibition,[5]; at 3.7 µM,20%
same,growth inhibition,[5]; at 11.0 µM,27%
same,growth inhibition,[5]; at 33.0 µM,21%
same,growth inhibition,[5]; at 100.0 µM,36%
same,growth inhibition,[6]; [13],-22%
same,growth inhibition,[6]; [14],37%
same,growth inhibition,[6]; at 50.0 µM,56.6%
same,growth inhibition,[7]; at 1.2 µM,4%
same,growth inhibition,[7]; at 3.7 µM,-8%
same,growth inhibition,[7]; at 11.0 µM,-4%
same,growth inhibition,[7]; at 33.0 µM,19%
same,growth inhibition,[7]; at 100.0 µM,57%
same,growth inhibition,[8]; [13],-2%
same,growth inhibition,[8]; [14],35%
same,growth inhibition,[8]; at 50.0 µM,45.9%
same,growth inhibition,[9]; at 1.2 µM,6%
same,growth inhibition,[9]; at 3.7 µM,-10%
same,growth inhibition,[9]; [13],-1%
same,growth inhibition,[9]; at 11.0 µM,-5%
same,growth inhibition,[9]; at 33.0 µM,-7%
same,growth inhibition,[9]; [14],32%
same,growth inhibition,[9]; at 50.0 µM,78.7% (active)
same,growth inhibition,[9]; at 100.0 µM,22%
same,growth inhibition,[10]; at 1.2 µM,1%
same,growth inhibition,[10]; at 3.7 µM,-4%
same,growth inhibition,[10]; at 11.0 µM,0%
same,growth inhibition,[10]; at 33.0 µM,14%
same,growth inhibition,[10]; at 100.0 µM,44%
same,growth inhibition,[11]; at 1.2 µM,44%
same,growth inhibition,[11]; at 3.7 µM,50%
same,growth inhibition,[11]; at 11.0 µM,51%
same,growth inhibition,[11]; at 33.0 µM,54%
same,growth inhibition,[11]; at 100.0 µM,56%
same,growth inhibition,[12]; at 1.2 µM,43%
same,growth inhibition,[12]; at 3.7 µM,44%
same,growth inhibition,[12]; at 11.0 µM,46%
